Common to all, as to assay: yeast three-hybrid, YBZ-1, SC-Leu-His + 0.5 mM 3-AT, 4 days
Common to all, as to settings: tags: N-Gal4 AD-HA kept; label: inside an RPR1-promoter hybrid RNA with tandem MS2 sites; ssRNA

For one experiment, the target named is PUM1 PUF domain R3-LSE (Homo sapiens, UniProt Q14671 828-1176, C935L;R936S;Q939E). The procedure, abridged:
(§1)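 The interaction score is the log change in variant frequency from input to selection. Scores were computed in log2 with a pseudocount of 1 for absent variants, using Illumina sequencing of PCR-amplified repeat regions. The input came from four days on SC-Leu and the selection from four days on SC-Leu-His + 0.5 mM 3-AT. The cells were strain YBZ-1 (LexA–MS2 coat fusion, HIS3 reporter) co-expressing Pumilio-1 PUF domain libraries and matching RNA elements from a centromeric plasmid.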

Another experiment has as its target PUM1 PUF domain R7-KGQ (Homo sapiens, UniProt Q14671 828-1176, S1079K;N1080G;E1083Q). The procedure, abridged:
as §1

A further experiment has as its target PUM1 PUF domain R7-RQN (Homo sapiens, UniProt Q14671 828-1176, S1079R;N1080Q;E1083N). In a few lines:
as §1

A further experiment has as its target T1, PUM1 PUF domain R6-RFA (Homo sapiens, UniProt Q14671 828-1176, N1043R;Y1044F;Q1047A).
T1 sequence: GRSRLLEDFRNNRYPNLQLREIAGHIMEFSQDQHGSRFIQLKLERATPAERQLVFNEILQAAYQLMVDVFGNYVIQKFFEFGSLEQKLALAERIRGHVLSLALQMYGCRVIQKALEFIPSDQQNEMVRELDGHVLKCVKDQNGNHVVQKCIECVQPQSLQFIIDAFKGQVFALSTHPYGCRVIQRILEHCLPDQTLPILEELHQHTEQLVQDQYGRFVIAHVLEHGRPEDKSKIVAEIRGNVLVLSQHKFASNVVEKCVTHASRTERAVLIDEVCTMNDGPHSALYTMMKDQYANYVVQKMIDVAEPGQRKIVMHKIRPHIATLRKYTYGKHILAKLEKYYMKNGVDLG
In a few lines: as §1

A further experiment addresses PUM1 PUF domain R1-KSV (Homo sapiens, UniProt Q14671 828-1176, S863K;R864S;Q867V). The procedure, abridged:
as §1

A further experiment concerns the target PUM1 PUF domain R8-LFQ (Homo sapiens, UniProt Q14671 828-1176, N1122L;Y1123F). The procedure, abridged: as §1
A further experiment concerns the target PUM1 PUF domain R8-IFM (Homo sapiens, UniProt Q14671 828-1176, N1122I;Y1123F;Q1126M). In a few lines: as §1
Another experiment has as its target PUM1 PUF domain R8-VWR (Homo sapiens, UniProt Q14671 828-1176, N1122V;Y1123W;Q1126R). In a few lines: as §1
The next experiment has as its target PUM1 PUF domain R5-RWF (Homo sapiens, UniProt Q14671 828-1176, C1007R;R1008W;Q1011F). The procedure, abridged: as §1
A further experiment addresses PUM1 PUF domain R5-FHC (Homo sapiens, UniProt Q14671 828-1176, C1007F;R1008H;Q1011C). In a few lines: as §1
In the next experiment the target is PUM1 PUF domain R5-DRT (Homo sapiens, UniProt Q14671 828-1176, C1007D;Q1011T). The procedure, abridged: as §1
The target of the next experiment is PUM1 PUF domain R5-GHS (Homo sapiens, UniProt Q14671 828-1176, C1007G;R1008H;Q1011S). The procedure, abridged:
as §1

In a further experiment the target is PUM1 PUF domain R5-WHV (Homo sapiens, UniProt Q14671 828-1176, C1007W;R1008H;Q1011V). In a few lines: as §1
For the next experiment, the target named is T2, PUM1 PUF domain R6-TFS (Homo sapiens, UniProt Q14671 828-1176, N1043T;Y1044F;Q1047S).
T2 sequence: T1 sequence with R216T, A220S
The procedure, abridged:
as §1

The next experiment has as its target PUM1 PUF domain R3-MYH (Homo sapiens, UniProt Q14671 828-1176, C935M;R936Y;Q939H). In a few lines:
as §1

Another experiment has as its target PUM1 PUF domain R3-VWP (Homo sapiens, UniProt Q14671 828-1176, C935V;R936W;Q939P). The procedure, abridged:
as §1

The next experiment deals with PUM1 PUF domain R2-NRW (Homo sapiens, UniProt Q14671 828-1176, Y900R;Q903W). In a few lines: as §1
The next experiment addresses PUM1 PUF domain R4-DWV (Homo sapiens, UniProt Q14671 828-1176, N971D;H972W;Q975V). The procedure, abridged:
as §1

The target in a further experiment is PUM1 PUF domain R3-MCR (Homo sapiens, UniProt Q14671 828-1176, C935M;R936C;Q939R). The procedure, abridged: as §1
The next experiment has as its target PUM1 PUF domain R7-KFW (Homo sapiens, UniProt Q14671 828-1176, S1079K;N1080F;E1083W). The procedure, abridged:
as §1

Changes are numbered by the printed parent chain.

PUM1 PUF domain R7-RQN, sequence (Q14671 828-1176 S1079R/N1080Q/E1083N): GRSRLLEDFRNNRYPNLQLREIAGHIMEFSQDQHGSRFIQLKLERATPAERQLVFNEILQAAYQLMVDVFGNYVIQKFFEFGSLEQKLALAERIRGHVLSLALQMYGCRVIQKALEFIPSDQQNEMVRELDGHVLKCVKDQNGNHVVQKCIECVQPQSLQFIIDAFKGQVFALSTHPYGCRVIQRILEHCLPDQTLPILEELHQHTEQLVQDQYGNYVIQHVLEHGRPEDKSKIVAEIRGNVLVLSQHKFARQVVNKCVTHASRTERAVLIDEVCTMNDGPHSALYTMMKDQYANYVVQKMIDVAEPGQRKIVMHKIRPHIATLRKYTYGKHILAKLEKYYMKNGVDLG
PUM1 PUF domain R5-RWF, sequence (Q14671 828-1176 C1007R/R1008W/Q1011F): as the sequence (Q14671 828-1176 S1079R/N1080Q/E1083N) above, with C180R, R181W, Q184F, R252S, Q253N, N256E counted along it
PUM1 PUF domain R7-KGQ, sequence (Q14671 828-1176 S1079K/N1080G/E1083Q): as the sequence (Q14671 828-1176 S1079R/N1080Q/E1083N) above, with R252K, Q253G, N256Q counted along it
PUM1 PUF domain R3-LSE, sequence (Q14671 828-1176 C935L/R936S/Q939E): as the sequence (Q14671 828-1176 S1079R/N1080Q/E1083N) above, with C108L, R109S, Q112E, R252S, Q253N, N256E counted along it
PUM1 PUF domain R8-LFQ, sequence (Q14671 828-1176 N1122L/Y1123F): as the sequence (Q14671 828-1176 S1079R/N1080Q/E1083N) above, with R252S, Q253N, N256E, N295L, Y296F counted along it

In the case of “GGCUAGAACUAGUGGAUCCCCCGGCGCCCGGCGGCUCGAGCCCGGGUAAGUGUAAGUAGUCUGCAUGCCGCCGGGCGCCAUGCCUGCAGGUCGACUCUAGAAAACAUG”, the binding signal with PUM1 PUF domain R3-LSE was 2.76 log2 enrichment (interaction score).

With “GGCUAGAACUAGUGGAUCCCCCGGCGCCCGGCGGCUCGAGCCCGGGUAAGUUUAAAUAGUCUGCAUGCCGCCGGGCGCCAUGCCUGCAGGUCGACUCUAGAAAACAUG”, the binding signal in the experiment with PUM1 PUF domain R7-KGQ was 5.56 log2 enrichment (interaction score); with PUM1 PUF domain R7-RQN, 3.78 log2 enrichment (interaction score).

“GGCUAGAACUAGUGGAUCCCCCGGCGCCCGGCGGCUCGAGCCCGGGUAAGUGAAAAUAGUCUGCAUGCCGCCGGGCGCCAUGCCUGCAGGUCGACUCUAGAAAACAUG”: the binding signal with PUM1 PUF domain R6-RFA was 1.03 log2 enrichment (interaction score).

For the sequence “GGCUAGAACUAGUGGAUCCCCCGGCGCCCGGCGGCUCGAGCCCGGGUAAGUGUAAAUGGUCUGCAUGCCGCCGGGCGCCAUGCCUGCAGGUCGACUCUAGAAAACAUG”, in the experiment with PUM1 PUF domain R1-KSV, the binding signal was 1.55 log2 enrichment (interaction score).

In the case of “GGCUAGAACUAGUGGAUCCCCCGGCGCCCGGCGGCUCGAGCCCGGGUAAGCGUAAAUAGUCUGCAUGCCGCCGGGCGCCAUGCCUGCAGGUCGACUCUAGAAAACAUG”, the binding signal was 2.86 log2 enrichment (interaction score) in the experiment with PUM1 PUF domain R8-LFQ, 2.25 log2 enrichment (interaction score) in the experiment with PUM1 PUF domain R8-IFM and 4.44 log2 enrichment (interaction score) with PUM1 PUF domain R8-VWR.

Take “GGCUAGAACUAGUGGAUCCCCCGGCGCCCGGCGGCUCGAGCCCGGGUAAGUGUUAAUAGUCUGCAUGCCGCCGGGCGCCAUGCCUGCAGGUCGACUCUAGAAAACAUG”: the binding signal with PUM1 PUF domain R5-RWF was 4.13 log2 enrichment (interaction score); with PUM1 PUF domain R5-FHC, 4.26 log2 enrichment (interaction score).

For the sequence “GGCUAGAACUAGUGGAUCCCCCGGCGCCCGGCGGCUCGAGCCCGGGUAAGUGUGAAUAGUCUGCAUGCCGCCGGGCGCCAUGCCUGCAGGUCGACUCUAGAAAACAUG”, the results for the binding signal with PUM1 PUF domain R5-DRT and with PUM1 PUF domain R5-FHC were 2.11 log2 enrichment (interaction score) and 3.55 log2 enrichment (interaction score), respectively.

“GGCUAGAACUAGUGGAUCCCCCGGCGCCCGGCGGCUCGAGCCCGGGUAAGUGUAAAUAGUCUGCAUGCCGCCGGGCGCCAUGCCUGCAGGUCGACUCUAGAAAACAUG”: the binding signal with PUM1 PUF domain R5-GHS is 3.25 log2 enrichment (interaction score); in the experiment with PUM1 PUF domain R5-WHV it was 1.26 log2 enrichment (interaction score); with PUM1 PUF domain R6-TFS it was 4.51 log2 enrichment (interaction score); with PUM1 PUF domain R5-DRT, 2.42 log2 enrichment (interaction score); in the experiment with PUM1 PUF domain R3-MYH, 3.93 log2 enrichment (interaction score); in the experiment with PUM1 PUF domain R8-VWR, 4.37 log2 enrichment (interaction score). In addition, the binding signal with PUM1 PUF domain R3-VWP is 7.08 log2 enrichment (interaction score); with PUM1 PUF domain R2-NRW it was 6.69 log2 enrichment (interaction score); in the experiment with PUM1 PUF domain R6-RFA, 4.04 log2 enrichment (interaction score).

As to “GGCUAGAACUAGUGGAUCCCCCGGCGCCCGGCGGCUCGAGCCCGGGUAAGUGUAUAUAGUCUGCAUGCCGCCGGGCGCCAUGCCUGCAGGUCGACUCUAGAAAACAUG”, in the experiment with PUM1 PUF domain R4-DWV, the binding signal is 6.48 log2 enrichment (interaction score).

As to “GGCUAGAACUAGUGGAUCCCCCGGCGCCCGGCGGCUCGAGCCCGGGUAAGUGUAAAUUGUCUGCAUGCCGCCGGGCGCCAUGCCUGCAGGUCGACUCUAGAAAACAUG”, the binding signal in the experiment with PUM1 PUF domain R1-KSV is 2.75 log2 enrichment (interaction score).

Consider “GGCUAGAACUAGUGGAUCCCCCGGCGCCCGGCGGCUCGAGCCCGGGUAAGUGUCAAUAGUCUGCAUGCCGCCGGGCGCCAUGCCUGCAGGUCGACUCUAGAAAACAUG”, for which the results for the binding signal with PUM1 PUF domain R5-WHV and in the experiment with PUM1 PUF domain R5-DRT were 2.8 log2 enrichment (interaction score) and 1.84 log2 enrichment (interaction score), respectively.

With “GGCUAGAACUAGUGGAUCCCCCGGCGCCCGGCGGCUCGAGCCCGGGUAAGUGUAAUUAGUCUGCAUGCCGCCGGGCGCCAUGCCUGCAGGUCGACUCUAGAAAACAUG”, the binding signal in the experiment with PUM1 PUF domain R3-MCR was 4.47 log2 enrichment (interaction score); in the experiment with PUM1 PUF domain R3-VWP, 3.12 log2 enrichment (interaction score).

Take “GGCUAGAACUAGUGGAUCCCCCGGCGCCCGGCGGCUCGAGCCCGGGUAAGUCUAAAUAGUCUGCAUGCCGCCGGGCGCCAUGCCUGCAGGUCGACUCUAGAAAACAUG”: the figures for the binding signal with PUM1 PUF domain R7-RQN and with PUM1 PUF domain R7-KFW were 0.64 log2 enrichment (interaction score) and 3.75 log2 enrichment (interaction score), respectively.

For the origin of these results see article PMC8384837, “Expanding the binding specificity for RNA recognition by a PUF domain”.
